Our source for the growth values is PubChem BioAssay (NCI).

This is part of a sample that, as a whole, favours compounds with a hit. Of some 83,000 tested, about 20% had one in any assay.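 Values shown are percent growth following 48 h exposure of cells in 96-well plates to a single concentration of compound; below 10 was considered active.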 Values without a mark were called inactive. Activity calls are given as the source filed them.

Test systems include BT-549 breast; MDA-MB-435 melanoma; SW-620 colon; MCF7 breast; HCT-116 colon; KM12 colon; HCC-2998 colon.
Common to all, as to assay: NCI-60 one-dose screen, 48 h (100 = growth as untreated, 0 = no growth, -100 = all killed)
Holding throughout (conditions): 10 µM

`COc1ccc2c(c1)N(CCO)C1=C(C(=O)OC1)C2c1ccccc1` (stereo not drawn): the growth in the experiment on BT-549 breast was 47.2%; in the experiment with MDA-MB-435 melanoma it was -62.9% (active); in the experiment with SW-620 colon, 13.9%; in the experiment with MCF7 breast, 25.4%; in the experiment on HCT-116 colon, 25.9%; in the experiment on KM12 colon it was 17.4%.

Turning to `O=C1OCC2=C1C(c1cccc(Cl)c1)c1cc3c(cc1N2CCO)CCC3` (stereo not drawn), the growth was 8.33% (active) in the experiment on BT-549 breast; -49.5% (active) in the experiment with MDA-MB-435 melanoma; 16% in the experiment with SW-620 colon; 14.1% in the experiment on MCF7 breast; 2.02% (active) with HCT-116 colon; -47.4% (active) with KM12 colon.

Regarding `COc1ccc(OC)c(/C=C/c2nc(SCc3ccccc3)n(-c3ccc(Cl)cc3)n2)c1`, the growth in the experiment on BT-549 breast is 61.8%; with MDA-MB-435 melanoma it was -24.9% (active); in the experiment on SW-620 colon, 28.2%; in the experiment on MCF7 breast it was 52.9%; in the experiment on HCT-116 colon, 20.2%; with KM12 colon, 31.1%.

As for `COc1ccc(C2CC(c3ccc(N(C)C)cc3)=NN2c2ccc(S(N)(=O)=O)cc2)cc1` (stereo not drawn), the growth is 75% in the experiment with BT-549 breast; 36.9% in the experiment on MDA-MB-435 melanoma; 58% with SW-620 colon; 20.5% with MCF7 breast; 18.7% in the experiment on HCT-116 colon; 29.1% in the experiment with KM12 colon.

With `CC(C)N(CCNc1nc(C(Cl)(Cl)Cl)nc2cc(Cl)ccc12)C(C)C`, the growth was 21.3% in the experiment with BT-549 breast; -47.2% (active) in the experiment on MDA-MB-435 melanoma; -30.6% (active) in the experiment on SW-620 colon; -85.6% (active) with MCF7 breast; -90.6% (active) with HCT-116 colon; -79.1% (active) in the experiment with KM12 colon.

With `COc1ccc(C2=NN(C(=O)c3ccc(S(C)(=O)=O)cc3)C(c3ccc(OC)c(OC)c3)C2)c(OC)c1` (stereo not drawn), the growth is 91.6% in the experiment with BT-549 breast; 108% with MDA-MB-435 melanoma; 105% in the experiment with SW-620 colon; 98.7% in the experiment with MCF7 breast; 82.7% in the experiment with HCT-116 colon; 100% in the experiment on KM12 colon.

Consider `COc1cc(C(=O)/C=C/c2cc(-c3cc(OC)c(OC)c(OC)c3)n[nH]2)cc(OC)c1OC`, for which the growth is -79% (active) in the experiment on BT-549 breast; -51.8% (active) in the experiment on MDA-MB-435 melanoma; -71.8% (active) in the experiment with SW-620 colon; 3.65% (active) with MCF7 breast; -93.6% (active) in the experiment with HCT-116 colon; -77.7% (active) in the experiment with KM12 colon.

For `COc1ccc(-c2ccc3cc(C(=O)Nc4ccc(O)c(C(=O)/C=C/c5cc(OC)c(OC)c(OC)c5)c4)ccc3c2)cc1`, the growth with BT-549 breast was 102%; in the experiment with MDA-MB-435 melanoma, 93.4%; in the experiment on SW-620 colon, 94.2%; with MCF7 breast, 87.3%; with HCT-116 colon, 79.2%; with KM12 colon it was 104%.

As for `COc1ccc2c(c1)sc1nc(-c3ccccc3)c(-c3cccnc3)n12`, the growth in the experiment on BT-549 breast is 85.1%; in the experiment with MDA-MB-435 melanoma, 99.4%; in the experiment with SW-620 colon it was 97.5%; in the experiment with MCF7 breast, 102%; in the experiment on HCT-116 colon, 78.5%; in the experiment with KM12 colon it was 106%.

Consider `COc1ccc(/C=C/C(C)=N/OCC(=O)O)cc1`, for which the growth with BT-549 breast was 98.6%; in the experiment with MDA-MB-435 melanoma, 114%; in the experiment on SW-620 colon, 107%; with MCF7 breast, 100%; in the experiment on HCT-116 colon, 96.9%; with KM12 colon it was 106%.

On to `CN(C)N=Nc1nn(C(=O)Nc2ccc(Cc3ccccc3)cc2)c2ccccc12`, for which the growth was 75% in the experiment with BT-549 breast; 48.5% in the experiment on MDA-MB-435 melanoma; 34.4% in the experiment with SW-620 colon; 21.1% in the experiment on MCF7 breast; 62.1% in the experiment on HCT-116 colon; 12.9% in the experiment on KM12 colon.

Consider `O=c1cc(-c2ccccc2)[nH]n1-c1nc2ccccc2[nH]1`, for which the growth is 75.8% in the experiment with BT-549 breast; 51.1% in the experiment on MDA-MB-435 melanoma; 31.6% with SW-620 colon; 42.7% with MCF7 breast; 32.1% in the experiment with HCT-116 colon; 38% in the experiment on KM12 colon.

Regarding `COC(=O)C1=NNC(=S)N(c2cc(C)[nH]n2)C(=O)C1`, the growth with BT-549 breast was 107%; with MDA-MB-435 melanoma it was 99.4%; with SW-620 colon, 102%; in the experiment with MCF7 breast, 96%; with HCT-116 colon, 99.2%; in the experiment on KM12 colon, 102%.

Turning to `COc1ccc(/C=C/C(=O)Nc2ccc(-c3nc4ccc(F)cc4s3)cc2)cc1`, the growth was 86.7% with BT-549 breast; 97% with MDA-MB-435 melanoma; 106% in the experiment on SW-620 colon; 38.9% in the experiment with MCF7 breast; 99.1% in the experiment with HCC-2998 colon; 101% in the experiment with KM12 colon.

In the case of `COc1cc(-c2cc(/C=C/C(=O)c3ccc(N)cc3)[nH]n2)cc(OC)c1OC`, the growth was -28.7% (active) in the experiment on BT-549 breast; 6.15% (active) with MDA-MB-435 melanoma; -38.1% (active) in the experiment on SW-620 colon; -81.5% (active) in the experiment with HCT-116 colon; -75.4% (active) in the experiment on HCC-2998 colon; -35.1% (active) in the experiment with KM12 colon.

As for `CCN(CC)CCC(CNc1c(C)cnc2cc(Cl)ccc12)c1ccc(Cl)c(Cl)c1` (stereo not drawn), the growth in the experiment with BT-549 breast was 75.1%; with MDA-MB-435 melanoma it was 0.88% (active); with SW-620 colon, 46.2%; in the experiment on MCF7 breast, 27.4%; in the experiment with HCC-2998 colon, -18.2% (active); in the experiment on KM12 colon, 71.3%.

Regarding `CC[C@H](C)C(=O)O[C@H]1CCC=C2C=C[C@H](C)C(CCC3C[C@@H](O)CC(=O)O3)[C@H]21` (stereo partly drawn), the growth in the experiment on BT-549 breast is 78.2%; in the experiment with MDA-MB-435 melanoma, 84.4%; in the experiment on SW-620 colon, 71.6%; in the experiment with HCT-116 colon, 46.4%; in the experiment with HCC-2998 colon it was 89%; with KM12 colon it was 103%.

Consider `CC(C)(C)c1ccc(N2CSC(=S)N(c3ccc(C(C)(C)C)cc3)C2)cc1`, for which the growth in the experiment with BT-549 breast was 98.9%; in the experiment on MDA-MB-435 melanoma, 99.7%; in the experiment on SW-620 colon it was 106%; in the experiment with MCF7 breast it was 91.7%; in the experiment with HCC-2998 colon it was 96.4%; in the experiment on KM12 colon, 96.7%.

`O=C1OCC2=C1C(c1cccc(Cl)c1)c1cc3c(cc1N2CCO)OCO3` (stereo not drawn): the growth was 59.6% with BT-549 breast; -46.1% (active) in the experiment on MDA-MB-435 melanoma; 21.3% with SW-620 colon; 23.9% in the experiment on MCF7 breast; 8.24% (active) with KM12 colon.

With `c1ccc(CNc2ncnc3scc(-c4cccs4)c23)nc1`, the growth was 63.7% in the experiment with BT-549 breast; 63.7% in the experiment on MDA-MB-435 melanoma; 86.1% in the experiment on SW-620 colon; 66.5% in the experiment with HCT-116 colon; 106% in the experiment on HCC-2998 colon.
